Test [1] in a line: NCI Yeast Anticancer Drug Screen. Data for the rad50 strain (AID 155).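 Also: 0% = growth of vehicle-only cultures of the same strain.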 The settings on record: S. cerevisiae rad50 strain growth inhibition; at 50.0 µM; active compounds read high. The essentials:
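Compounds were tested on a yeast strain with an engineered DNA damage repair alteration; the reported value is growth inhibition normalised to vehicle treatment.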

Test [2] can be described thus: NCI Yeast Anticancer Drug Screen. Data for the mec2-1 strain (AID 157). To be noted: S. cerevisiae mec2-1 strain, at 50.0 µM, active compounds read high. The essentials:
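Mutant yeast (mec2-1) grown with compound; growth inhibition relative to vehicle control reported.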

Test [3] is described as follows: NCI Yeast Anticancer Drug Screen. Data for the sgs1 mgt1 strain (AID 161).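 Also: 0% = growth of cultures given vehicle only.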 The settings on record: S. cerevisiae sgs1 mgt1 strain, at 50.0 µM, active compounds read high. Put shortly: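 Growth of a repair-deficient yeast mutant was monitored after compound treatment and expressed as inhibition relative to vehicle-treated cultures.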
Test [4] can be described thus: NCI Yeast Anticancer Drug Screen. Data for the cln2 rad14 strain (AID 165).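 Also: 0% = growth equal to vehicle treated cultures.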 The settings on record: S. cerevisiae cln2 rad14 strain, at 50.0 µM, active compounds read high. The essentials: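 Readout is yeast growth inhibition versus vehicle-treated controls, using a strain with cln2 and rad14 alterations exposed to compound.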
Test [5] in a line: NCI Yeast Anticancer Drug Screen. Data for the bub3 strain (AID 167). The settings on record: S. cerevisiae bub3 mutant strain, at 50.0 µM, active compounds read high. Put shortly: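 Growth of a checkpoint-deficient yeast mutant is measured after compound exposure. Values represent inhibition relative to vehicle.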
A short description of test [6]: NCI Yeast Anticancer Drug Screen. Data for the mlh1 rad18 strain (AID 175). To be noted: S. cerevisiae mlh1 rad18 strain growth inhibition; at 50.0 µM; active compounds read high. Put shortly:
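Genetically defined yeast (DNA repair-deficient) exposed to compounds; growth inhibition determined relative to vehicle.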

Growth inhibition data for 18 compounds are collected here from PubChem BioAssay (NCI).

Compounds without any hit were thinned out: in the full panel of roughly 79,000, 15% have a hit. A number with no mark means an inactive call. Activity calls are given as the source filed them. Rule as the data show it: active = growth inhibition above about 70%; inactive = the rest. Where a SMILES comes first, the peptide text is derived from it. The star is where a group is joined. Cbz = O=C(OCc1ccccc1)*; NHNH2 = NN*

`Cc1ccc(S(=O)(=O)Nc2ccc3ncsc3c2[N+](=O)[O-])cc1`: the growth inhibition in test [1] is 97.2% (active); in test [2], 98.7% (active); in test [3], 98.3% (active); in test [4], 98.2% (active); in test [5], 98% (active); in test [6], 98% (active).
`COc1ccc(C(=N)c2ccccc2C)cc1`: the growth inhibition in test [1] is 8%; in test [2], -8.65%; in test [3] it was 6.05%; in test [4], 1.65%; in test [5], 8.5%; in test [6], -8.4%.
For the compound `O=C(Nc1ccc([N+](=O)[O-])cc1)OCc1ccccc1`, the growth inhibition in test [1] is -14.1%; in test [2] it was -0.05%; in test [3] it was -9.35%; in test [4], 0.7%; in test [5] it was 1.7%; in test [6], -16%.
Take `COC(=O)CC(NC(=O)OCc1ccccc1)C(=O)NC(CC(=O)OC)C(=O)NC(CC(=O)OC)C(=O)NC(CC(=O)OC)C(=O)NC(CC(=O)OC)C(=O)NC(CC(=O)OC)C(=O)NN` (stereo not drawn) (Cbz-D(OMe)D(OMe)D(OMe)D(OMe)D(OMe)D(OMe)-NHNH2; configuration not given here): the growth inhibition is -18.6% in test [1]; -16.9% in test [2]; -24.6% in test [3]; 20.6% in test [4]; 25.7% in test [5]; -18.5% in test [6].
Turning to `CN(C)c1ccc([N+](=O)[O-])c2c1CCC2`, the growth inhibition in test [1] is 9.7%; in test [2] it was -4.55%; in test [3], 7.25%; in test [4], 5.6%; in test [5] it was 6.85%; in test [6], 6.55%.
On to `CC(C(=O)c1ccc(Cl)cc1)C1=NC2NN(c3ccccc3)C(=O)C2=C1C(C)C(=O)c1ccc(Cl)cc1` (stereo not drawn), for which the growth inhibition in test [1] was 10.5%; in test [2], -12.3%; in test [3], 6%; in test [4], -0.3%; in test [5], 1.8%; in test [6], 3.25%.
For the compound `COC1(OC)CCC2C1C1CCC(OC)(OC)C21` (stereo not drawn), the growth inhibition in test [1] was 1.7%; in test [2], -3.35%; in test [3] it was 11.3%; in test [4], 8.75%; in test [5] it was 3.4%; in test [6], -17.4%.
As to `CCOC(=O)C(C)(NC(=O)c1ccc(NCc2ccc3nc(NC(=O)c4ccccc4)nc(NC(=O)c4ccccc4)c3c2)cc1)C(=O)OCC`, the growth inhibition in test [1] is -4.1%; in test [2], -24%; in test [3], 7.5%; in test [4], -24.1%; in test [5], -16.5%; in test [6] it was -8.45%.
Take `Cc1cnc2cc(Cl)ccc2c1NCCN(CC(C)C)CC(C)C`: the growth inhibition in test [1] is -11%; in test [2] it was 0.7%; in test [3] it was -10.6%; in test [4], -22.5%; in test [5], 0.05%; in test [6], -30.8%.
For `CC(=O)Nc1ccc(S(=O)(=O)c2ccc(NC(C)=O)s2)s1`, the growth inhibition in test [1] was -6.05%; in test [2], -1.3%; in test [3] it was -4.1%; in test [4], -15.4%; in test [5] it was -15.3%; in test [6], -18.9%.
Turning to `C=CCC1CCC/C1=N\O` (stereo not drawn), the growth inhibition in test [1] was -13.4%; in test [2], 10.4%; in test [3], 17.3%; in test [4], -12.2%; in test [5], -3.15%; in test [6], 3.9%.
Take `COc1ccc(-c2cc(=O)c3cccnc3[nH]2)cc1`: the growth inhibition was 30.1% in test [1]; 12.9% in test [2]; 32.4% in test [3]; 0.7% in test [4]; 12.2% in test [5]; 21.1% in test [6].
As to `Cc1cc(Cc2cc(C)c(NC(=O)C(=O)C3CCC4=C(SC5C=CC=CC5N4)C3=O)c(C(C)C)c2)cc(C(C)C)c1NC(=O)C(=O)C1CCC2=C(SC3C=CC=CC3N2)C1=O` (stereo not drawn), the growth inhibition in test [1] is -15.8%; in test [2], -13.6%; in test [3], -8.1%; in test [4], 15.2%; in test [5], 15.3%; in test [6], -28.1%.
Take `CCOC(=O)C1(C(=O)OCC)CCCCC1=O`: the growth inhibition in test [1] was 13.2%; in test [2], -15.2%; in test [3], -22.9%; in test [4] it was 11.2%; in test [5], -46.6%; in test [6], -1.1%.
Consider `CCCCCC(=O)N1SC(NC(=O)OC)=Nc2ccccc21`, for which the growth inhibition in test [1] was 63.5%; in test [2] it was 47.5%; in test [3], 64.8%; in test [4], 84.3% (active); in test [5] it was 90.6% (active); in test [6] it was 83.5% (active).
Regarding `COc1cc2ccc3c(c2cc1OC)CCc1cn[nH]c1-3`, the growth inhibition was 2.05% in test [1]; 3.4% in test [2]; 8% in test [3]; 27.4% in test [4]; 11.8% in test [5]; 9.45% in test [6].
For `CCCCOC(=O)NC(C)=O`, the growth inhibition is -14.1% in test [1]; -18.9% in test [2]; -15.2% in test [3]; -11.6% in test [4]; -1.55% in test [5]; -16.1% in test [6].
On to `C=C(CC(O)c1ccccc1)C(=O)Nc1ccccc1OC` (stereo not drawn), for which the growth inhibition in test [1] is 25.9%; in test [2], 0.45%; in test [3] it was 13.3%; in test [4] it was 1.25%; in test [5], 6.3%; in test [6], 4.1%.
